A short description of test [1]: qHTS assay to identify small molecule antagonists of the thyroid receptor (TR) signaling pathway - cell viability counter screen (AID 743064). Also: nearly all actives have a fitted effect of over 50% in size. Also: potency is read from the fitted curve at half-maximal effect. A digest of the protocol:
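In-well cytotoxicity read by CellTiter-Fluor (30 min, 37 C) following 23.5 h exposure of GH3 cells bearing a TRE-luciferase sensor. Compounds were added alongside 1 nM (final) T3 to drive TR transactivation.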

Test [2] can be described thus: qHTS assay to identify small molecule antagonists of the thyroid receptor (TR) signaling pathway (AID 743065). Also: nearly all actives have a fitted effect of over 55% in size. Also: potency is read from the fitted curve at half-maximal effect. A digest of the protocol: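 GH3.TRE-Luc rat pituitary cells carrying two TR response elements driving luciferase were plated for 4 h, given compound plus 1 nM T3 (final), and incubated 23.5 h at 37 C. ONE-Glo luminescence measured reporter inhibition; CellTiter-Fluor fluorescence tracked cytotoxicity.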
For orientation: qHTS replaces the single test concentration by a dilution series.

Test [3] has as its system thyroid hormone receptor (rat, GH3 cells). The experiment in a line: qHTS assay to identify small molecule agonists of the thyroid receptor (TR) signaling pathway (AID 743066; calls by dose curve).
The nature of test [4]: qHTS assay to identify small molecule antagonists of the estrogen receptor alpha (ER-alpha) signaling pathway - cell viability counter screen (AID 743074; calls by dose curve;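 also: HEK293 cells carrying ER-alpha-UAS-bla reporter stimulated with 17beta-estradiol; nearly all actives have a fitted effect of over 45% in size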).
The target in test [5] is Estrogen receptor (Homo sapiens) (UniProt P03372). In words: qHTS assay to identify small molecule agonists of the estrogen receptor alpha (ER-alpha) signaling pathway (AID 743075; calls by dose curve;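 also: HEK293 GripTite cells with ER-alpha and UAS-driven beta-lactamase reporter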).
Test [6] shares this target. The experiment in a line: qHTS assay to identify small molecule agonists of the estrogen receptor alpha (ER-alpha) signaling pathway using the BG1 cell line (AID 743079). Also: nearly all actives have a fitted effect of over 20% in size.
Test [7] can be described thus: qHTS assay to identify small molecule antagonists of the estrogen receptor alpha (ER-alpha) signaling pathway using the BG1 cell line (AID 743080; calls by dose curve;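 also: BG1 cells stimulated with 17beta-estradiol alongside compound; series mostly up to about 70 µM; nearly all actives have a fitted effect of over 25% in size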). A digest of the protocol:
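Quantitative HTS on the Tox21 10K library: BG1 cells with endogenous ER-alpha and ERE-luciferase reporter, 17beta-estradiol stimulation, 21.5 h compound exposure, luminescence endpoint with parallel fluorescence cytotoxicity counter-read.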

A short description of test [8]: qHTS assay to identify small molecule antagonists of the estrogen receptor alpha (ER-alpha) signaling pathway using the BG1 cell line - cell viability counter screen (AID 743081).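 Also: compound given together with 17beta-estradiol as the ER stimulus; series mostly up to about 70 µM; nearly all actives have a fitted effect of over 45% in size.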
Test [9] deals with Aromatase (Homo sapiens) (UniProt P11511). In words: qHTS assay to identify aromatase inhibitors (AID 743083). Also: series mostly up to about 70 µM; nearly all actives have a fitted effect of over 55% in size.
The nature of test [10]: qHTS assay to identify aromatase inhibitors - cell viability counter screen (AID 743084).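 Also: cells stimulated with testosterone during compound exposure; nearly all actives have a fitted effect of over 55% in size.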
In test [11] the target is Aryl hydrocarbon receptor (Homo sapiens) (UniProt P35869). The experiment in a line: qHTS assay to identify small molecule that activate the aryl hydrocarbon receptor (AhR) signaling pathway (AID 743085).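 Also: HG2L7.5c1 human HepG2 liver cells with stably integrated DRE-driven firefly reporter; series mostly up to about 70 µM; nearly all actives have a fitted effect of over 15% in size.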 A digest of the protocol: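 Luminescence (ONE-Glo) from a dioxin-responsive-element luciferase reporter in HG2L7.5c1 HepG2 cells after 24 hr compound exposure at 37C; viability measured by CellTiter-Fluor fluorescence beforehand.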

Test [12] can be described thus: qHTS assay to identify small molecule that activate the aryl hydrocarbon receptor (AhR) signaling pathway - cell viability counter screen (AID 743086). Also: nearly all actives have a fitted effect of over 45% in size. Also: potency is read from the fitted curve at half-maximal effect. A digest of the protocol: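 HepG2-AhR-luc (HG2L7.5c1) cells, 4000/well, were preincubated 5 h at 37C, exposed to compound in qHTS format for 24 hr at 37C, then given CellTiter-Fluor for 30 min; viability was read as fluorescence in the reporter wells.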

In test [13] the target is Peroxisome proliferator-activated receptor gamma (Homo sapiens) (UniProt P37231). In words: qHTS assay to identify small molecule agonists of the peroxisome proliferator-activated receptor gamma (PPARg) signaling pathway (AID 743094; active = well fitted activation curve with a large enough effect in the signal ratio in the repeat runs, not every such curve was filed as active; the % refers to the signal ratio). A digest of the protocol: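 Beta-lactamase FRET fluorescence was the read-out after a 1 h room-temperature substrate step, following 17 h compound treatment at 37C of HEK293H cells expressing a UAS-driven bla reporter responsive to PPARg.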

A short description of test [14]: qHTS assay for small molecule activators of the heat shock response signaling pathway - cell viability counter screen (AID 743209). Also: nearly all actives have a fitted effect of over 50% in size. Also: potency is read from the fitted curve at half-maximal effect. A digest of the protocol:
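Luminescence from CellTiter-Glo, added after the beta-lactamase FRET read, gave the viability signal. Cells were HSE-bla HeLa treated with DMSO-dissolved compounds for 5 h at 37 C following overnight plating.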

Test [15] is described as follows: qHTS assay to identify small molecule antagonists of the peroxisome proliferator-activated receptor gamma (PPARg) signaling pathway - cell viability counter screen (AID 743194). Also: nearly all actives have a fitted effect of over 55% in size. A digest of the protocol: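 PPARg-UAS-bla HEK293H cells were plated, rested 5 h at 37 C, then treated with compounds plus rosiglitazone (50 nM final) for 17 h at 37 C; viability was then read by CellTiter-Glo luminescence after 30 min at room temperature.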

A short description of test [16]: qHTS assay for small molecule agonists of the antioxidant response element (ARE) signaling pathway - cell viability counter screen (AID 743203; calls by dose curve; also: nearly all actives have a fitted effect of over 55% in size; also: potency is read from the fitted curve at half-maximal effect). A digest of the protocol:
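HepG2 cells carrying ARE-driven beta-lactamase; 2,000 cells/well; 5 hrs plating; compound pinned from DMSO; 16 hrs 37C/5% CO2; CellTiter-Glo added; 30 min RT; luminescence.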

In test [17] the target is Peroxisome proliferator-activated receptor gamma (Homo sapiens) (UniProt P37231). The experiment in a line: qHTS assay to identify small molecule antagonists of the peroxisome proliferator-activated receptor gamma (PPARg) signaling pathway (AID 743191; calls by dose curve; also: series mostly up to about 63 µM; nearly all actives have a fitted effect of over 30% in size). A digest of the protocol:
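GeneBLAzer PPARg UAS-bla HEK293H cells carrying a UAS-driven beta-lactamase reporter were plated at 3000 cells/well, preincubated 5 h at 37C, then given compound for 17 h at 37C; LiveBLAzer B/G FRET substrate was read after 1 h at room temperature.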

The nature of test [18]: qHTS assay for small molecule activators of the heat shock response signaling pathway (AID 743210; active = well fitted activation curve with a large enough effect in the signal ratio in the repeat runs, with a control signal flat, not every such curve was filed as active; the % refers to the signal ratio;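 also: HeLa cells with beta-lactamase reporter driven by heat shock elements; series mostly up to about 63 µM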). A digest of the protocol: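 Reporter gene assay: HeLa cells stably bearing an HSE-bla construct, compound treatment 5 h at 37 C, LiveBLAzer substrate 2.5 h at RT, fluorescence intensity.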
The nature of test [19]: qHTS assay for small molecule agonists of the antioxidant response element (ARE) signaling pathway (AID 743202; active = well fitted activation curve with a large enough effect in the signal ratio in the repeat runs, not every such curve was filed as active; the % refers to the signal ratio). A digest of the protocol:
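Compounds delivered in DMSO to ARE-bla HepG2 cells (2,000 cells/well, pre-incubated 5 h) and left 16 h at 37 C. LiveBLAzer B/G FRET substrate then added for 2 h at RT before fluorescence reading.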

Here are results for eight molecules from PubChem BioAssay (Tox21).

Where “and” joins values, the source holds several entries; their conditions need not be identical. Equal entries are not always repeated. Results filed as inconclusive are left out. Calls of active or inactive are those of the source. Unless noted, calls follow the shape of the dose curve; as a rule, active = well fitted curve in the direction sought with a large enough effect in the repeat runs; inconclusive = weak or mixed curves; inactive = no such curve, though single readings can be large; an effect the other way counts as inactive or inconclusive.

Aryl hydrocarbon receptor (Homo sapiens), sequence (P35869 whole entry, looked up): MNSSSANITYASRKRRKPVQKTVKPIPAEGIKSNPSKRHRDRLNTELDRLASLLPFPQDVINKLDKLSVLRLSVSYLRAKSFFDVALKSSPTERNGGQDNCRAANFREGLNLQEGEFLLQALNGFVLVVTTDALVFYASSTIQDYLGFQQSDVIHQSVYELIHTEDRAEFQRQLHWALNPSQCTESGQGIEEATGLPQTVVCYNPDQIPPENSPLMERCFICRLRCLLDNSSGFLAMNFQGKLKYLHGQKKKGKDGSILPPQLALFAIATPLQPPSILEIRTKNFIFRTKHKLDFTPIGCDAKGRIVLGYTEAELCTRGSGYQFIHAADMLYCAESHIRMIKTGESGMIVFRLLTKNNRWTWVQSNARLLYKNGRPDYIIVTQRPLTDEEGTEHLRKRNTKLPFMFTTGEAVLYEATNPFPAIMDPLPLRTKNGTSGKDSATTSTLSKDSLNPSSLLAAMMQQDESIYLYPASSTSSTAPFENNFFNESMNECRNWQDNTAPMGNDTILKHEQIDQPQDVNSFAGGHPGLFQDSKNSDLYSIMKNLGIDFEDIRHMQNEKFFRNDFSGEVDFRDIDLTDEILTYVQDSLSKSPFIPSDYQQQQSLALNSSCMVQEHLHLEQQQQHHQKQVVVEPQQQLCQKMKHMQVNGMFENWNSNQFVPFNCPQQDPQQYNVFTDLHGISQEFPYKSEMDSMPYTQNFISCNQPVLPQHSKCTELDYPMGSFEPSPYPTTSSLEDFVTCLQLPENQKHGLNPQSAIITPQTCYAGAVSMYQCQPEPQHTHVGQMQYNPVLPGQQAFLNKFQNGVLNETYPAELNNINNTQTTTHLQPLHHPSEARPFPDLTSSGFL
Estrogen receptor (Homo sapiens), sequence (P03372 whole entry, looked up): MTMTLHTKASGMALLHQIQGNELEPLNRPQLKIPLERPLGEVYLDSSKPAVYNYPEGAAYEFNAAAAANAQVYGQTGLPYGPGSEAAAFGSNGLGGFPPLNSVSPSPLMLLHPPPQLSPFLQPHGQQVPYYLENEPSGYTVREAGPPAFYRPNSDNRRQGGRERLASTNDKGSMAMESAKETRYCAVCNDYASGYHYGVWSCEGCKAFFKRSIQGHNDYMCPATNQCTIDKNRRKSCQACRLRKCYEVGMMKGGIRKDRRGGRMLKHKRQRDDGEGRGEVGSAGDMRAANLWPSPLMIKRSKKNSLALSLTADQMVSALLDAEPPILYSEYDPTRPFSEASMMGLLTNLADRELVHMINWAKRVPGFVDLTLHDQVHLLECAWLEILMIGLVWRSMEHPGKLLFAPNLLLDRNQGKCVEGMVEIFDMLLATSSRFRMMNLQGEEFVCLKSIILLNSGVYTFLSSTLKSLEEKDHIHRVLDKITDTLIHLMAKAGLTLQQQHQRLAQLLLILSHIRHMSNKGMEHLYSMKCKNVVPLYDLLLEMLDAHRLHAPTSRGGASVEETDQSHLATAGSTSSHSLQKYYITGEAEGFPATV
Aromatase (Homo sapiens), sequence (P11511 whole entry, looked up): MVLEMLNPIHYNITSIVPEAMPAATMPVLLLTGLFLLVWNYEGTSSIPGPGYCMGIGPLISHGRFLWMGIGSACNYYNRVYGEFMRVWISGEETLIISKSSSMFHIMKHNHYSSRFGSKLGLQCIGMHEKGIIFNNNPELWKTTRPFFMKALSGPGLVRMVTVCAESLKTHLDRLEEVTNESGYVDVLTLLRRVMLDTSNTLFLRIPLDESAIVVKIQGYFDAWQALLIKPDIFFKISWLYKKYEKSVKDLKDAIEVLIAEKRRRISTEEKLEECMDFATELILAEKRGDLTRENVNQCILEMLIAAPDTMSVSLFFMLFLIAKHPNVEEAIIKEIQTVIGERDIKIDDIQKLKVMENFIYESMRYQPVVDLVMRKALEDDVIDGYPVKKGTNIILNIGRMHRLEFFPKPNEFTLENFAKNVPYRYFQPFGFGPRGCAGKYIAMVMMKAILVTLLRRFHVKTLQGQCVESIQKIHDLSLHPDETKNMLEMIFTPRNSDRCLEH
Peroxisome proliferator-activated receptor gamma (Homo sapiens), sequence (P37231 whole entry, looked up): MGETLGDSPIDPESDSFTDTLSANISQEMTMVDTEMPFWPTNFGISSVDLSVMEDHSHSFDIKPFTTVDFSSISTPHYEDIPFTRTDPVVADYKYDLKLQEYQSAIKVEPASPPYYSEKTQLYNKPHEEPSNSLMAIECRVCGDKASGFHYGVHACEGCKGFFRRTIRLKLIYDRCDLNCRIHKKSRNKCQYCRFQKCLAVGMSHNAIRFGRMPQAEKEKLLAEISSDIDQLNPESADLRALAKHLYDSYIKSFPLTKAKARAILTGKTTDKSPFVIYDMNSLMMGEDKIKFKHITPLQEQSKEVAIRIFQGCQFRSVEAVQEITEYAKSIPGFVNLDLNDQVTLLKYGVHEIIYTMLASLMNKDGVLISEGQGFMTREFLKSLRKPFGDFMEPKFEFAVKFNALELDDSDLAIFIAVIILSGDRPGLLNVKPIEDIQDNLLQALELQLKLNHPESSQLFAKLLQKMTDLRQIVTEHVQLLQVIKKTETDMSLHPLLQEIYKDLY

Regarding `CC1(C)[C@@H](O)CC[C@]2(C)[C@H]3C(=O)C=C4[C@@H]5C[C@@](C)(C(=O)O)CC[C@]5(C)CC[C@@]4(C)[C@]3(C)CC[C@@H]12`, the Potency in test [1] is 29.8 µM (active) and 24.1 µM (active); in test [2], 29.8 µM (active) and 26.6 µM (active) and 27 µM (active); in [14], 48.4 µM (active). In addition, the molecule was called inactive in [3]. In addition, the Potency entry in [4], in test [5], in test [6], in [7], in test [8] and in [9] was “inactive” each time. The Potency result in test [10], in [11], in test [12] and in test [13] was “inactive” each time.

As for `CCCCCCCCCCC[C@@H](C[C@@H]1OC(=O)[C@H]1CCCCCC)OC(=O)[C@H](CC(C)C)NC=O`, the Potency result in test [1], in test [2], in test [4], in test [5], in test [6] and in test [7] was “inactive” each time. The Potency result in test [9], in test [10], in test [11], in [12], in test [13] and in [15] was “inactive” throughout. The Potency entry in [16] and in [14] was “inactive” each time. In addition, the molecule was classed as inactive in test [3].

Turning to `O=c1[nH]c2ccccc2n1CCCN1CCN(C(c2ccccc2)c2ccccc2)CC1`, the Potency in [1] was 23.7 µM (active); in test [2], 23.7 µM (active); in [12], 26.6 µM (active); in test [16] it was 29.8 µM (active). For the same molecule, the molecule was classed as inactive in test [3]. Further, the Potency entry in test [4], in test [9], in [10], in [15] and in test [14] was “inactive” in each case.

As for `O=C(/C=C/c1ccc(O)c(O)c1)O[C@@H](C(=O)O)[C@@H](OC(=O)/C=C/c1ccc(O)c(O)c1)C(=O)O`, the Potency entry in test [1], in test [2], in [4], in test [8], in test [9] and in test [10] was “inactive” each time. Besides, the Potency entry in test [12], in test [13], in [17], in test [15], in [16] and in [14] was “inactive” throughout. Further, the Potency entry in test [18] was “inactive”. The result in test [3] was inactive.

Take `Cc1ccc(C(=O)O)cc1`: the Potency result in [1], in test [2], in test [4], in test [8], in [9] and in [10] was “inactive” each time. Moreover, the Potency entry in test [11], in [12], in [13], in test [15], in test [19] and in test [14] was “inactive” throughout. The Potency result in [18] was “inactive”. For the same molecule, the outcome in test [3] was inactive.

In the case of `Nc1nc(N)nc(-c2cc(Cl)ccc2Cl)n1`, the Potency result in test [1], in [2], in test [4], in test [8], in test [10] and in test [11] was “inactive” each time. For the same molecule, the Potency result in test [12], in test [15], in test [19], in test [16], in [14] and in test [18] was “inactive” in each case. Also, in [3], the call was inactive.

In the case of `Cc1nc(-c2ccc(Cl)cc2)oc1COC(C)(C)C(=O)O`, the Potency entry in test [1], in [2], in [4], in test [8], in test [12] and in [15] was “inactive” each time. The Potency result in test [16] and in test [18] was “inactive” throughout. Moreover, the result in test [3] was inactive.

With `Sc1nc2ccccc2s1`, the Potency entry in test [1], in [2], in [4], in test [8], in test [10] and in test [12] was “inactive” throughout. Moreover, the Potency entry in test [15], in test [16] and in [14] was “inactive” throughout. Also, in test [3], the molecule was classed as inactive.
